Consider 66 sequences from the supplement of paper PMC11417369.

± gives the standard deviation of the averaged measurements. In all, about 25,000 sequences were measured (“ln(normalized median fluorescence intensity)”: median about 7.9, highest 2% from about 11 on). The full list was thinned out, with the highest values kept by preference.

The subject of this assay is PfAP2-I AP2 domain 3 (GST-tagged). The assay is described as follows: gcPBM binding intensity (ln(normalized median fluorescence intensity)); higher = stronger DNA binding. The essentials: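 After 1 h on an Agilent 4 × 180k array of primer-extended double-stranded 36-bp intergenic genomic probes and negative controls, bound GST-tagged P. falciparum DNA-binding domains were detected with Alexa488 anti-GST antibody and scanned at 488 nm. The domains had been expressed in E. coli, and binding took place in 1× PBS with 1% milk, 0.2 mg/ml BSA, 0.5% salmon testes DNA and 0.03% Triton X-100. Binding intensity is the highest Masliner-normalised natural-log median intensity across replicate spots of either probe orientation.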
Consider “TGTATATGGTTTGTGCAAAAATTTATTAATGTGTAA [TGCATGCA_negctrl_site374]”, for which the “gcPBM binding intensity (ln)” value turned out to be 8.8 ± 0.35. For “TTTTAAATACTTTATTGTACATTATATATATATATA [XGTACX_site7021]”, the “gcPBM binding intensity (ln)” value came to 8.88 ± 0.042. Consider TTTTTTGTTTGAATGGTGCATTTTGTAATTATATTT, for which the “gcPBM binding intensity (ln)” value was found to be 10.3 ± 0.41. As for ATATATATCTTTTGTGTGCACATATATATAATATAT, the “gcPBM binding intensity (ln)” value came out at 9.79 ± 0.22. For the sequence TTACAATAAATTATAGTGCAATATTTTATTTAATAT, the “gcPBM binding intensity (ln)” value is 10.6 ± 0.36. For the sequence “ATATTTTACAAATGCACACATAATTTTTTTTTTTTT [CACACA_site2763]”, the “gcPBM binding intensity (ln)” value amounted to 9.33 ± 0.099. As to “GTGCTAAAAGTATATGCACACACATATATATGCACA [CACACA_site8472]”, the “gcPBM binding intensity (ln)” value turned out to be 10.9 ± 0.55. As for “ATTAATAAAAAATTTTAAAAAATAAATAAAATAAAA [TGCATGCA_negctrl_site113]”, the figure is 7.58 ± 0.42; as for ATTTTATTTTATTAAGTGCAAAAAAAAAAAAAGAAA, 10.2 ± 0.32; as for “AAATATTTGTGTGGTTGTACTATAATGATAAAAATA [XGTACX_site7703]”, 8.14 ± 0.42. Consider “TTTTTTTTTTATTGTACATGCAAAAAATTCCACACA [TGCATGCA_site279]”, for which the “gcPBM binding intensity (ln)” value was found to be 8.31 ± 0.32. Regarding “ATAATAAATACACTAGTGCAAAATAATATATGTACT [GTGCAC_site9707]”, the “gcPBM binding intensity (ln)” value is 10.4 ± 0.22. With “TTTTGGCTTCTAATATTATACAAAATGGTAAGGAAA [TGCATGCA_negctrl_site169]”, the “gcPBM binding intensity (ln)” value amounted to 7.94 ± 0.4.

For “AATACTTTTTATTTAGTGCATAAGAAAATATAAATC [GTGCAC_site9875]”, the “gcPBM binding intensity (ln)” value amounted to 10.9 ± 0.44. Turning to TTATTATAATCATTAGTGCATATATTATTTTTATAT, the “gcPBM binding intensity (ln)” value stood at 9.795 ± 0.049. Turning to “TATATGTTTTATAGTACACACATAAATGGACATACT [CACACA_site2191]”, the “gcPBM binding intensity (ln)” value amounted to 7.83 ± 0.33. In the case of TTTATACATACATTCGTGCACATACGTATAACATAT, the “gcPBM binding intensity (ln)” value was 11.2 ± 0.19. Take “AACATTTCCTTTCTGTGTACATATAAACCCATCTAT [XGTACX_site2071]”: the “gcPBM binding intensity (ln)” value was 8.13 ± 0.64.

For “ATATCATTTTCCTGCACACATAAATTTATATAATAT [CACACA_site1048]”, the “gcPBM binding intensity (ln)” value stood at 9.45 ± 0.38. Take “AAATAATTTATATGTAGTACATGTTGTAGATAATTT [XGTACX_site1031]”: the “gcPBM binding intensity (ln)” value was found to be 8.16 ± 0.28. “GAATAAAAAAAAAAAAAAATTTATTTTATAATAAAA [CACACA_negctrl_site1514]”: the “gcPBM binding intensity (ln)” value came to 7.24 ± 0.49. For “TTTTTTATTTTGTGCACACACATAAAAATATATATA [CACACA_site761]”, the “gcPBM binding intensity (ln)” value was 11.2 ± 0.31. Take “ATAAATAAGATACGTACACACATATACAAAATATAC [CACACA_site3661]”: the “gcPBM binding intensity (ln)” value stood at 8.14 ± 0.26. As for “AGAAAAAAAAAAAAAAAAAAAAAATTGAATATATAT [TGCATGCA_negctrl_site55]”, the “gcPBM binding intensity (ln)” value turned out to be 7.67 ± 0.81. Regarding “AATTTTTTTCTCCAAGTGCATTAGAACATTAACGTA [GTGCAC_site9413]”, the “gcPBM binding intensity (ln)” value was 10.9 ± 0.53. Regarding “TTTCTGTGTTTTGGTTGTACACACGCTACATTATAT [XGTACX_site5669]”, the “gcPBM binding intensity (ln)” value worked out at 8.53 ± 0.67. As for “TTTATAAAAAGCATAACACACACATGTCAATATATA [CACACA_site8286]”, the figure is 7.71 ± 0.52.

On to “AAATATAATTAATGATGTACACTTATAGATATTGAT [XGTACX_site8435]”, for which the “gcPBM binding intensity (ln)” value is 8.09 ± 0.24. As for “ATTTAATTTTCATGATGTACTATAGTTTAATGCACA [XGTACX_site1624]”, the figure is 11.6 ± 1.1; as for “TTATAATTTTAATGTGCACACAATTAAAATATTATA [CACACA_site5172]”, 10.79 ± 0.085. As for “AATATAATATAATGCACACATAAAAAAAAAATCAAA [CACACA_site122]”, the “gcPBM binding intensity (ln)” value was 11.2 ± 1. With “TACAAATTTATATAAAGTACAAAAAATAATAAAAAT [XGTACX_site7355]”, the “gcPBM binding intensity (ln)” value was 8.1 ± 0.52. Consider “GAAAAAATAAAATAAAGTACATAACTATAATAAAAA [XGTACX_site4807]”, for which the “gcPBM binding intensity (ln)” value is 7.9 ± 0.34. As for “TGTTTTTTTATTTTCACACATAATCCAATTATACAT [CACACA_site6070]”, the “gcPBM binding intensity (ln)” value was 8.22 ± 0.55. On to “TTTTAATATATAGAGTAACAAATTTGTCTATTAATA [CACACA_negctrl_site1495]”, for which the “gcPBM binding intensity (ln)” value is 7.5 ± 0.58. Take “CGTTGTAGGGAATGTAGTACAGTTATTATTTTATTA [XGTACX_site2429]”: the “gcPBM binding intensity (ln)” value was determined as 7.88 ± 0.24. On to “TTTTTTTTTAATATTTGTACACAACATGAAACATTT [XGTACX_site473]”, for which the “gcPBM binding intensity (ln)” value was 8.16 ± 0.53.

For the sequence “TTTATTTGTAACGGTTGTACTTGTATATCATTATGA [XGTACX_site4281]”, the “gcPBM binding intensity (ln)” value turned out to be 7.72 ± 0.4. Consider “TGCAGTCTGGAGAAAAGTACATAGTATCTGGTAGCT [XGTACX_site2547]”, for which the “gcPBM binding intensity (ln)” value is 7.87 ± 0.66.

With “GCTATTAATTTATAAGCACACAATATAAATATATAT [CACACA_site2251]”, the “gcPBM binding intensity (ln)” value was determined as 8.46 ± 0.057. As for “ATGAAACAGTAACATTGTACTTTTACAAAAAAATAA [XGTACX_site806]”, the figure is 7.7 ± 0.33. On to “ATTTTCTTTCTATGCACACGCACGTATTTGCACCCA [CACACA_site3350]”, for which the “gcPBM binding intensity (ln)” value was 11.5 ± 0.39.

For the sequence “ATGGATTATACGTGCACACATATATACCAATAAATA [CACACA_site4524]”, the “gcPBM binding intensity (ln)” value is 11.2 ± 0.22. With “ATAGATATACATATCACACATATATATATATATATA [CACACA_site4985]” the figure was 9.19 ± 0.65; with “TATTCGTGCAATAATGGTACACTTATAAATTATTCA [XGTACX_site1430]”, 10.7 ± 0.71; with “ATGTAGAAGTAATGCACACATATGTATATATATATA [CACACA_site2494]”, 10.9 ± 0.63. “TATTTTATAATAGGCACACATATAAAAATATATATA [CACACA_site4127]”: the “gcPBM binding intensity (ln)” value stood at 7.96 ± 0.52. With “CATTTATATAAAGAATGTACACACAGAAATGCACAC [XGTACX_site4718]”, the “gcPBM binding intensity (ln)” value stood at 10.2 ± 0.2.

As to “CATATAAAAATATATGCACACAAATAAAAAATTATA [CACACA_site9210]”, the “gcPBM binding intensity (ln)” value came out at 8.94 ± 0.39.

Regarding “GTTTTTAAGAAAAACACACACTCCTGTTATTTTATA [CACACA_site3696]”, the “gcPBM binding intensity (ln)” value worked out at 7.67 ± 0.72.

For the sequence “GAAATAATTTCATATACACACATATACATACATACA [CACACA_site1358]”, the “gcPBM binding intensity (ln)” value was 8.44 ± 0.72. Turning to “TTATAAAAAATTTTAGTGCATATATGATTTATATAT [GTGCAC_site9831]”, the “gcPBM binding intensity (ln)” value stood at 10.1 ± 0.33. Consider “AAAGTGTTAACCTAATCTTTAGTTTTTAAACAATAT [CACACA_negctrl_site841]”, for which the “gcPBM binding intensity (ln)” value is 7.49 ± 0.59.

Regarding “TTGTTCTTTTTTTTTTTATTTTTTAATTTGAAAAGA [CACACA_negctrl_site209]”, the “gcPBM binding intensity (ln)” value worked out at 7.72 ± 0.5. Take “TTTCTTTATTAAAATATTTTACATATATAATATACG [TGCATGCA_negctrl_site564]”: the “gcPBM binding intensity (ln)” value amounted to 7.92 ± 0.55. For the sequence AATTTTCCATAGATTGTGCACAAATTTTTATTTTGT, the “gcPBM binding intensity (ln)” value came out at 10.9 ± 0.2. Take ATTGATTATTTTCTAGTGCATAAAATAATTTTTTTT: the “gcPBM binding intensity (ln)” value amounted to 10.5 ± 0.51. With GTTATATTTAAAATAGTGCAATAAAAATAATAATAT, the “gcPBM binding intensity (ln)” value amounted to 11.4 ± 0.67. Take ATATATATATATATAGTGCACATTTATATAATTATT: the “gcPBM binding intensity (ln)” value is 11.43 ± 0.092. As for “ATATTTCTGTGTGGATGTACATTATTAGCAGGCTTT [XGTACX_site6496]”, the “gcPBM binding intensity (ln)” value amounted to 8.12 ± 0.73. Take “TATGTATATATTTACGCATGCTACTCTATTTTGAGA [TGCATGCA_site990]”: the “gcPBM binding intensity (ln)” value was determined as 7.64 ± 0.48. Consider “ATTAGTATAATGTAACTTAGTTAATAGTGCTAATAT [CACACA_negctrl_site764]”, for which the “gcPBM binding intensity (ln)” value is 9.54 ± 0.4. “AATGCACTATTTAAAAGTACACATAAGAAAAGCATA [XGTACX_site1739]”: the “gcPBM binding intensity (ln)” value was 9.24 ± 0.28. With ATATATATATATATTGTGCACAAAAAAAAATAAGCA the figure was 11.2 ± 0.15; with “AATATAAAATAATGCACACATAAACAAAAAATCAAA [CACACA_site1371]”, 10.9 ± 0.88; with “GGAGAATAGTGGAAAACACACACGTTTGAGATATGG [CACACA_site1168]”, 7.92 ± 0.91.
